esBAF inh: inhibitors of esBAF chromatin remodeling in mouse ES cells | Bmi1-luciferase knock-in reporter, 24 h; 100% = twice the neutral-well signal | reporter increase, % at 12.5 µM | 350,000 compounds, 2% hits | AID 602393; in the data active means activation above about 40%; inconclusive means no clear call, values can overlap the other calls;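 further: 0% = median of the plate's neutral control wells and 100% = double that signal; a rise in the Bmi1 reporter signal indicates esBAF inhibition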
Wnt act: Wnt/beta-catenin pathway activation | 300,000 compounds, 1.2% hits | AID 743398 | activation, % at 9.35 µM | Wnt/beta-catenin reporter cell assay, activator, plate reader; in the data active means activation above about 30%, passing the limit was not always enough; inconclusive means no clear call, values can overlap the other calls;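 further: 0% = neutral control wells and 100% = positive control wells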
AHR act: activators of human aryl hydrocarbon receptor | P35869 | AHR-responsive luciferase reporter cells, luminescence | activation, % at 5 µM | 320,000 compounds, 2.5% hits; in the data active means activation above about 47%;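 further: 0% = vehicle wells and 100% = reference agonist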
Target sequence (P35869 whole entry, looked up): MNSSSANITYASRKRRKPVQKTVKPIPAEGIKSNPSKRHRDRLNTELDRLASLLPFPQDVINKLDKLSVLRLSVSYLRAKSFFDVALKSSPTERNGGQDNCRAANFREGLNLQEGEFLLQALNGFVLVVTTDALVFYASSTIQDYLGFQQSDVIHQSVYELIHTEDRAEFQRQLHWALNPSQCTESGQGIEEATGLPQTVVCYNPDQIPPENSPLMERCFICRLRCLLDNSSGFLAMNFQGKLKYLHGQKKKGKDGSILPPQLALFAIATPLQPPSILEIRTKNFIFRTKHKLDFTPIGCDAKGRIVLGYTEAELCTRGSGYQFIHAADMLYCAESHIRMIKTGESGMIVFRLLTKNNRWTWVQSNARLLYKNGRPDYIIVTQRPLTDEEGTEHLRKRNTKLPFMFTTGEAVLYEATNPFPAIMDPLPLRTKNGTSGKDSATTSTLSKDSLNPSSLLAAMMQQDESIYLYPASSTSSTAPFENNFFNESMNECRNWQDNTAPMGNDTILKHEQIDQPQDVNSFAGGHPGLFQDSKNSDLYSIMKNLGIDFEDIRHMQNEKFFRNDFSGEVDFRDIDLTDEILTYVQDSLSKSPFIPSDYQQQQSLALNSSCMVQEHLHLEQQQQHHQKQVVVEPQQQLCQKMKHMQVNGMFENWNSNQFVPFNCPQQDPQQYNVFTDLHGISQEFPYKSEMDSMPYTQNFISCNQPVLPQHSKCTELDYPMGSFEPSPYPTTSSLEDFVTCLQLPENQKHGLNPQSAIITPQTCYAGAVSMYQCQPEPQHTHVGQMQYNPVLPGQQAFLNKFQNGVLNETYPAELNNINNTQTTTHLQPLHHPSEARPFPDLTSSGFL
MITF TRPM1 HTS: MITF TRPM1 promoter activation in melanoma cells | activation, % at 12.5 µM | SK-MEL-5 TRPM1-promoter luciferase, 24 h; % of positive control, neutral wells = 0 | AID 588334 | 300,000 compounds, 0.75% hits;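 active means mean activation of at least 80% with every replicate also reaching 80%; inconclusive means mean reaches 80% but some replicate falls short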;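 further: 0% = neutral control wells and 100% = parthenolide positive control wells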
GAA850 FXN act: increases GAA850 frataxin promoter reporter activity | HEK293 lucGAA850 FXN promoter luciferase reporter, 24 h; percent of 10 µM SAHA response | activation, % at 6 µM | 360,000 compounds, 0.56% hits;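 active means activation above the average of all compounds screened plus 3 SD, cutoff fixed separately per campaign, cut at about 7.5% in these data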;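 further: 0% = DMSO wells and 100% = 10 µM SAHA wells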
The depositor's hits bear a star; ? = inconclusive; nt = no result given. An excerpt weighted towards active compounds, which were near 4.2% of everything screened.

SMILES	esBAF inh	Wnt act	AHR act	MITF TRPM1 HTS	GAA850 FXN act
COCCN=C1Sc2nc3ccc(C)cc3cc2CN1Cc1ccco1	54*	-3	6	24	1
COc1ccc(OC)c(NC(=O)C(=S)NC2CCCCC2)c1	nt	-2	70*	-5	4
N/C(=N\OC(=O)c1ccccc1[N+](=O)[O-])c1ccccn1	-17	14	1	35	5
CCOC(=O)c1sc(=NC(=O)c2c(F)cccc2F)n(C)c1C	54*	13	-3	50	5
C[C@H](CO)N1C[C@H](C)[C@H](CN(C)C(=O)C2CCCCC2)Oc2ncc(-c3cccc(F)c3)cc2C1=O	-9	nt	nt	nt	nt
CNC(=O)C[C@H]1CC[C@@H]2[C@H](COc3ccc(NC(=O)Nc4ccccc4OC)cc3C(=O)N2C)O1	9	nt	nt	nt	nt
O=[N+]([O-])c1cccnc1NCCNc1ncc(C(F)(F)F)cc1Cl	48*	nt	1	101*	3
CC(=O)Nc1ccc2nc(NC(=O)c3cccs3)sc2c1	-34	0	58*	36	3
OCCCCCN=c1cc(-c2ccccc2)oc2ccc(Cl)cc12	78*	nt	6	3	-2
COc1ccc(S(=O)(=O)N(C)C[C@H]2OCCCC[C@H](C)Oc3ccc(NS(=O)(=O)c4ccc(F)cc4)cc3C(=O)N([C@@H](C)CO)C[C@H]2C)cc1	-4	nt	nt	nt	nt
O=C(Nc1cccc(Cl)c1)Nc1ccc2nccnc2c1	97*	-1	0	112*	0
COc1ccc2c(c1)CCc1c(C(=O)NCC(C)C)noc1-2	21	53*	-3	109*	5
Cc1c(C(=O)Nc2ccccc2F)cnn1-c1ccccc1	24	10	-1	88*	3
NC(N)=Nc1nc(-c2ccccc2)c2ccccc2n1	4	1	68*	-22	-1
C=CC(=O)Nc1sc2c(c1C(N)=O)CCCC2	-12	-5	-2	nt	-1
O=C(c1cc(-c2ccccc2Cl)nc2ccccc12)N1CCC1	nt	0	1	7	0
Cc1csc(=N)n1-c1ccc(Cl)cc1	63*	-1	8	97*	4
CCNC(=O)C[C@H]1CC[C@H]2[C@H](COc3ccc(NC(=O)Nc4ccccc4C)cc3C(=O)N2C)O1	1	nt	nt	nt	nt
CCOc1ccc(CCNC(=O)COC(=O)c2cccc(S(=O)(=O)N(C)C)c2)cc1OCC	-1	-2	nt	2	0
Cc1ccc(S(=O)(=O)CC(=O)c2ccccc2)cc1	nt	nt	-1	15	0
CCC(=O)Nc1ccc(C(=O)CSc2nc(N)cc(N)n2)cc1	-7	2	3	-5	0
Nc1ccc2c3c(cccc13)C(=O)N(c1ccccc1)C2=O	nt	0	nt	6	1
O=C(Nc1ccccc1Cl)c1csc(-c2cccnc2)n1	59*	-1	48*	26	4
Cc1ccccc1C(=O)N1CCc2cc(-c3nc(NC(=O)Cc4ccc5c(c4)OCO5)sc3C)ccc21	nt	nt	1	-22	-5
COc1ccccc1C(=O)Nc1ccc2c(c1)C(=O)N(C)[C@H]1CC[C@@H](CC(=O)NCCc3ccncc3)O[C@@H]1CO2	-2	nt	nt	nt	nt
SMILES	esBAF inh	Wnt act	AHR act	MITF TRPM1 HTS	GAA850 FXN act
Cc1cc(C)n2nc(C(=O)NNC(=O)c3ccc(Cl)cc3)nc2n1	12	8	5	35	1
CCN(CC)C(=S)SCC(=O)c1ccc(F)cc1	48*	?	3	76	7
Brc1cccc(-c2nc(-c3ccncc3)no2)c1	57*	-3	52*	69	2
O=C(NCC1CC1)[C@H]1[C@H](CO)[C@H]2Cn3c(ccc(C4=CCCCC4)c3=O)[C@@H]1N2	1	nt	nt	nt	nt
Cc1ccc(CNC(=O)CCC(=O)c2cccs2)cc1	0	nt	1	-6	0
Cc1nc(C(C)NC(=O)c2cc(COc3ccc(C)c(C)c3)on2)c(C)s1 (configuration not stated)	73*	-1	19	79	2
Cc1ccc(S(=O)(=O)N(C)C[C@@H]2Oc3ccc(NC(=O)Nc4cccc5ccccc45)cc3C(=O)N([C@@H](C)CO)C[C@@H]2C)cc1	-19	nt	nt	nt	nt
Cc1cc2c(NC(=O)Nc3ccc(C(F)(F)F)cc3)cccc2nn1	nt	3	55*	1	2
C[C@H](CO)N1C[C@H](C)[C@H](CN(C)C(=O)c2ccncc2)Oc2ncc(C#CC3CCCCC3)cc2C1=O	-2	nt	nt	nt	nt
C/C(=N\NC(=O)c1ccco1)c1ccc(NC(=O)c2cccs2)cc1	nt	39*	8	32	2
CCc1ccc(NC(=O)c2cnn(-c3ccccc3)c2C)cc1	nt	nt	-9	44	1
O=C(COC(=O)c1c(Cl)cccc1Cl)NC1CCCCC1	nt	0	0	5	1
CC1CN(C2=NC(=O)/C(=C3/C(=O)N(Cc4ccc(F)cc4)c4ccccc43)S2)CC(C)O1 (configuration not stated)	nt	-2	1	nt	0
CCCCNC(=S)N/N=C/c1ccc(C)s1	18	nt	75*	-1	-1
CCOc1ccc2[nH]c3c(=O)n(CCC4=CCCCC4)cnc3c2c1	nt	1	37	22	0
Cc1ccc(Nc2nc3c(c(=O)[nH]2)CCCC3)cc1	70*	nt	30	37	5
O=C(Nc1ccccc1F)N[C@H]1CC[C@H](CCNC(=O)C2CCC2)O[C@@H]1CO	-4	nt	nt	nt	nt
C[C@@H]1CN([C@H](C)CO)C(=O)Cc2cc(NC(=O)C3CCCCC3)ccc2O[C@H]1CN(C)C(=O)Nc1ccc2c(c1)OCO2	52*	nt	nt	nt	nt
Cc1ccc(-n2nc3cc(C)c(N)cc3n2)cc1	nt	nt	22	1	3
COc1ccc(OC)c(Cc2nnc(CCC(=O)N3CCCCCC3)o2)c1	52*	2	12	27	3
CC(C)CC#Cc1ccc2c(c1)O[C@H](CN(C)Cc1ccc3c(c1)OCO3)[C@H](C)CN([C@@H](C)CO)S2(=O)=O	-7	nt	nt	nt	nt
Cc1cccc(NCC(=O)N/N=C\c2c[nH]c3ccccc23)c1	nt	-4	78*	-12	-2
C[C@@H]1CN([C@@H](C)CO)C(=O)c2cc(NC(=O)Cn3cnnn3)ccc2O[C@H]1CN(C)C(=O)Nc1ccc(F)cc1	5	nt	nt	nt	nt
c1ccc(OCCNc2ccn3nc(-c4ccco4)cc3n2)cc1	48*	-1	nt	nt	1
COc1cc(C(=O)Nc2nnc(C)s2)cc(OC)c1OC	-1	2	69*	nt	0
SMILES	esBAF inh	Wnt act	AHR act	MITF TRPM1 HTS	GAA850 FXN act
CCn1ccc(C(=O)Nc2ccccc2Cl)n1	nt	nt	3	85*	6
COc1ccc(-c2nn(-c3ccccc3)cc2/C=N/NC(=O)c2ccc3c(c2)OCO3)cc1	nt	nt	16	nt	nt
Oc1ccc(/C=N/Nc2nccnc2Cl)cc1	-4	47*	24	-4	6
CC(c1nccs1)N(C)C(=O)c1cn(Cc2cccc3ccccc23)nn1 (configuration not stated)	48*	8	3	43	2
Cn1nnc2cc(C(=O)Nc3ccc4ccccc4c3)ccc21	nt	56*	-12	?	5
COc1ccc(C(=O)COC(=O)c2ccccc2O)c(OC)c1	76*	50*	3	65	4
C[C@H](CO)N1C[C@H](C)[C@@H](CN(C)Cc2ccc(C(F)(F)F)cc2)Oc2c(NC(=O)Nc3ccccc3)cccc2C1=O	1	nt	nt	nt	nt
